Results from PubChem BioAssay AID1347426 (Functional Genomics Laboratory (NCATS/FGL), 2020).
In all, about 31,000 sequences went through this assay and about 1,400 (4.5%) were called active. Many of the other results were omitted from the sample, so actives are more common in it than they were. Values without a mark were called inactive.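 How the source made its calls: active means median seed-adjusted z-score above 1 or below -1; inactive means the rest.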

Assay: Novel Modifiers of Survival Motor Neuron (SMN) Protein: Gene Identification via Genome-wide siRNA Screen;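 further: luminescence tracks full-length SMN protein made from the SMN2 reporter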
Details: HEK293T SMN2-luciferase reporter, siRNA knockdown, 72 h; actives lie on both sides
Procedure, shortened: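 Each of three siRNAs per gene is reverse-transfected (1 pmol) into reporter HEK293T cells whose luciferase output tracks SMN protein level. After 72 h culture, ONE-Glo luminescence is control-normalized, log10-transformed and MAD-standardized; Common Seed Analysis deprioritizes seed-driven hits.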

| Sequence | median seed-adjusted z-score |
| --- | --- |
| GGCAAAAAGCUGACUGAGATT against GPD1 | 0.558 |
| GAAAGACACUGGGACUCGATT against SNRNP35 | 0.172 |
| GGACUACAGUAUACAUUGUTT against PCDH24 | 0.345 |
| GCACCGUCUAUGUCACCAUTT against GAL3ST3 | -0.54 |
| CACCCUGCAGGUUCCCAUATT against HSD17B14 | 0.386 |
| GGAACUGUUUUUACAAGCATT against MKRN1 | -0.496 |
| GCAUCUCAAUAUCAACAAUTT against LINGO2 | 0.123 |
| CGCUGAUACUAACAAUUGATT against AOX1 | -0.0717 |
| GGAUGAUUUAGAAUUGUCATT against ATP6V0C | -0.389 |
| GAAAAGGGAUAACUACGAATT against HIVEP3 | 0.516 |
| GGUAAAGAAUUCUCCGGAATT against FUS | 0.92 |
| CCAGAAUGCCCAUAUCACATT against RS1 | -0.684 |
| GCCUAUAGGAUUGAACCAATT against DDHD2 | 0.447 |
| CGAGCCACCGAGAAGAUAATT against ATAD3A | -0.283 |
| CCACCCGGACGAUAUCUUUTT against PPARA | 0.113 |
| GGCACGUUCUGAUCCAGAUTT against ACADM | 0.127 |
| GGAGAUACUCCGAACCUCATT against TEX13A | -1.22 (active) |
| GGUAGCUUCUGAUAAUGAUTT against LEO1 | 1.2 (active) |
| GGAGCAUACAGAACGGACATT against SIPA1L3 | 0 |
| AUCUAGACUUCUCUUUAUATT against FHL3 | 0.105 |
| GCUAUACGGUUGACAACGATT against ISLR | 0.00807 |
| CAAGAUCCAGGACACCAAATT against MAP4K1 | 0 |
| ACCUGUUAAUGGCCUUUGUTT against SLC30A3 | -1.26 (active) |

| Sequence | median seed-adjusted z-score |
| --- | --- |
| GCAGAUAAGAUCAAGAUCATT against SRPK3 | -0.643 |
| CUGUUCUGCUUAUAUGGAATT against HNRPLL | 0 |
| CGAUGAACGAGUACAUUGATT against GRIA2 | -1.02 (active) |
| CGUGUACAAGGCUCUAACATT against EPN3 | 0.184 |
| GGAAUUGGUUUCAGUCAAATT against RCOR1 | -1.13 (active) |
| GGCUAUAGGGUGUAUAUUUTT against CDK8 | -1.47 (active) |
| GAUAUUCUCUGUGACGUGATT against BACH2 | 0 |
| CCAGUGGAGUGGUAUCUAUTT against RBBP5 | 0.169 |
| GGAAAGUUUUUAAGGCGAATT against UHRF2 | -0.0941 |
| CACCUUAACUUCAUCAACATT against SCN4A | -0.681 |
| GUACCUAAGUUGGAGCUGATT against TRPT1 | -0.671 |
| GGAUGUUUUUCGAAGGAUATT against RHEB | -0.387 |
| GGAAGCGAAUACUACUAUUTT against ST6GALNAC3 | -0.205 |
| GGGAUUAUCUUGCUUCCAATT against LPCAT2 | 0 |
| GUACCUGCGGGAUUACUCATT against CCT7 | -0.246 |
| GAAUGAUGUUGACAUGAGUTT against SSR1 | -0.434 |
| GGUCCGAUGUUACGUCUAATT against TIGD4 | -0.553 |
| CGCUCUCUUCACUUACGAATT against MYO10 | 0.8 |
| GACCUUCACCGUUACGUUATT against HDLBP | -1.18 (active) |
| GACUCUCUGAGGUAGAAAATT against EPN3 | 0.184 |
| GGAUGAUAUGGGACCAUAATT against PTPRZ1 | 1.73 (active) |
| CCUGAACAUUGGACCCUGUTT against CPSF1 | 3.29 (active) |
| CGAUAUAAGCUCCGAGAGATT against POLR2E | -1.25 (active) |

| Sequence | median seed-adjusted z-score |
| --- | --- |
| GCAAGGCAGCUGUUCUGAATT against PGLS | 0.188 |
| GGGUCAAGAUCGAGGAUAATT against MYOM3 | -0.012 |
| GAUUGAUGGGUGUAAGAAATT against SMS | 0.186 |
| GCAGUUCACCCAUCCAGUATT against THY1 | -1.1 (active) |
| UCUUCACCGUGUGCCUAGATT against CRAT | -1.42 (active) |
| CCAAGUUAUUGCUAUCAGATT against PPCS | 0 |
| GAAGGGAAAUGAGUACCGATT against TRIM68 | -0.628 |
| GGCGAGAUCUUUAUACGCATT against ZNF224 | 0.0073 |
| GCGAGGCUGUUAACCCUUATT against PRKCQ | 0.692 |
| GCAAUGAACACCAUCCGAATT against KEAP1 | 0.207 |
| CAGUUAUGUUCUACGCAGATT against KCND2 | -0.245 |
| UGAAAUGGAUGAAAACCUATT against SNAP25 | 0 |
| GGAAUGUGGUAACAGGAGATT against GMPR2 | 0.232 |
| GUACCUUGAGAAGAAAUUUTT against ACCN1 | -0.325 |
| GCUCAGAAGCAGUAAUGCATT against PQBP1 | -1.12 (active) |
| GCUUUACCACCGUACGAAATT against MST4 | 0.343 |
| AAGUUCCUAUCGGUCGUAUTT against HBZ | -0.0054 |
| CCACAUCUCAAGUCCACUUTT against PPP1R1A | -0.529 |
| CAUGAAUCCUUUACAGCAATT against RALB | -0.534 |
| CCAUGGAUUUUAUGAGGAATT against ECHDC1 | 0.554 |
| GAUCUGAGCUUGUACAGAATT against PSMC2 | -1.96 (active) |
| GAAGCACAUUGUUUCCAGATT against SERGEF | -0.308 |
| GUGACUAUGAGCUCAAAUATT against RAVER1 | -0.0873 |
